The record followed here is PubChem BioAssay (EPA / NIEHS).

A short description of experiment [1]: ATG_CMV_CIS: Attagene CIS-FACTORIAL HepG2 Assay for human CMV (Internal Marker) (AID 2282928; active = hit-call score of the fitted dose curve at least 0.9, where 1 is the maximum; inactive = score below 0.9;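 also: endpoint acts as a background internal control marker rather than a target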). The note with it: HepG2 CMV promoter reporter, transcription factor profiling; actives raise or lower the signal. Put shortly:
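Endogenous transcription factor activity read in HepG2 via transfected cis-promoter reporter units. After 24 h dosing, reporter mRNA measured by RT-PCR/capillary electrophoresis; gain or loss of signal fit relative to DMSO.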

Experiment [2] is described as follows: ATG_DR4_LXR_CIS: Attagene CIS-FACTORIAL HepG2 Assay for human Liver X Receptor (LXR), DR4 submotif (AID 2282929; active = hit-call score of the fitted dose curve at least 0.9, where 1 is the maximum; inactive = score below 0.9). Particulars: HepG2 Attagene DR4 cis-reporter, mRNA transcription; actives raise or lower the signal. The essentials:
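Transiently transfected HepG2 liver cells; cis-regulated reporters; 24 h dosing. RT-PCR plus CE read-out of reporter mRNA. DMSO baseline, bidirectional curve fitting.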

Experiment [3] is described as follows: ATG_AP_2_CIS: Attagene CIS-FACTORIAL HepG2 Assay for human Activator Protein 2 (AP-2) (AID 2282932; active = hit-call score of the fitted dose curve at least 0.9, where 1 is the maximum; inactive = score below 0.9). Particulars: HepG2 AP-2 cis-reporter, Attagene transcription factor profiling; actives raise or lower the signal. Put shortly:
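HepG2 cells were transiently transfected with multiple cis-promoter reporter transcription units and dosed for 24 h. Reporter mRNA was measured by RT-PCR with capillary electrophoresis fluorescence; bidirectional fits relative to DMSO baseline.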

Experiment [4] addresses Transcription factor E2F1 (Homo sapiens) (UniProt Q01094). Put plainly: ATG_E2F_CIS: Attagene CIS-FACTORIAL HepG2 Assay for human E2F Transcription Factor 1 (AID 2282935; active = hit-call score of the fitted dose curve at least 0.9, where 1 is the maximum; inactive = score below 0.9). The note with it: HepG2 Attagene cis-reporter, E2F reporter RNA transcripts; actives raise or lower the signal. The essentials:
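HepG2 cells transiently transfected with multiplexed cis-element reporter units, dosed for 24 h. Reporter mRNA measured by RT-PCR, 6-FAM primer-extension labeling, HpaI digestion and capillary electrophoresis; bidirectional fit versus DMSO baseline.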

Experiment [5] is described as follows: ATG_M_61_CIS: Attagene CIS-FACTORIAL HepG2 Assay for M61 Transcription Factor (Internal Marker) (AID 2282937; active = hit-call score of the fitted dose curve at least 0.9, where 1 is the maximum; inactive = score below 0.9). Particulars: HepG2 Attagene CIS-FACTORIAL M61 internal marker reporter; actives raise or lower the signal. Put shortly:
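Multiplexed reporter mRNA assay, HepG2 human hepatoma cells, 24 h treatment. Signal: FAM-labelled, HpaI-digested RT-PCR fragments by CE. Fit: bidirectional, baseline DMSO.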

Experiment [6] can be described thus: ATG_EGR_CIS: Attagene CIS-FACTORIAL HepG2 Assay for human Early Growth Response 1 (EGR1) (AID 2282938; active = hit-call score of the fitted dose curve at least 0.9, where 1 is the maximum; inactive = score below 0.9). Particulars: HepG2 Attagene CIS-FACTORIAL EGR reporter mRNA; actives raise or lower the signal. Put shortly: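 Multiplexed cis-reporter system in human hepatoma HepG2 cells, transiently transfected. Cells are dosed for 24 h; reporter transcripts are amplified, fluorescently tagged and sized by capillary electrophoresis, with DMSO as negative control.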

The nature of experiment [7]: ATG_Ets_CIS: Attagene CIS-FACTORIAL HepG2 Assay for human Erythroblast Transformation Specific (ETS) (AID 2282941; active = hit-call score of the fitted dose curve at least 0.9, where 1 is the maximum; inactive = score below 0.9). The note with it: HepG2 ETS cis-reporter transcription, actives raise or lower the signal. The essentials: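 Steps: transfect HepG2 with multiple reporter units; treat compound 24 h; isolate RNA, DNase-treat, reverse-transcribe; PCR-amplify, label with 6-FAM, digest with HpaI; separate by capillary electrophoresis. Activity fitted both directions versus DMSO.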

The target in experiment [8] is Hepatocyte nuclear factor 3-beta (Homo sapiens) (UniProt Q9Y261). In words: ATG_FoxA2_CIS: Attagene CIS-FACTORIAL HepG2 Assay for human Forkhead box A2 (FOXA2) (AID 2282942; active = hit-call score of the fitted dose curve at least 0.9, where 1 is the maximum; inactive = score below 0.9). Particulars: HepG2 cis-reporter transcription factor activity, 24 h; actives raise or lower the signal. Put shortly:
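Multiplexed cis-element reporter assay in transiently transfected HepG2. Twenty-four hours post-dosing, RNA was reverse-transcribed, amplified, FAM-labelled, HpaI-digested and separated by CE. Activity gain or loss relative to DMSO.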

A short description of experiment [9]: ATG_FoxO_CIS: Attagene CIS-FACTORIAL HepG2 Assay for human Forkhead box O (FoxO) (AID 2282943; active = hit-call score of the fitted dose curve at least 0.9, where 1 is the maximum; inactive = score below 0.9). The note with it: HepG2 Attagene cis-reporter, FoxO element, mRNA; actives raise or lower the signal. The essentials:
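24 h chemical exposure, HepG2 with transient cis-MRTU transfection. RNA extraction, oligo(dT) RT, reporter-specific PCR, primer-extension labelling, HpaI digestion, CE fragment analysis; bidirectional fit, DMSO baseline.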

Experiment [10] can be described thus: ATG_GATA_CIS: Attagene CIS-FACTORIAL HepG2 Assay for human GATA Binding Protein (AID 2282944; active = hit-call score of the fitted dose curve at least 0.9, where 1 is the maximum; inactive = score below 0.9). The note with it: HepG2 GATA cis-element reporter, Attagene multiplex mRNA; actives raise or lower the signal. Put shortly:
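Endogenous transcription factor activity was captured through cis-promoter-driven reporters in transfected HepG2 cells. After 24 h exposure, reporter transcripts were quantified by RT-PCR with fluorescent capillary electrophoresis, and responses fitted both directions against DMSO.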

The nature of experiment [11]: ATG_ISRE_CIS: Attagene CIS-FACTORIAL HepG2 Assay for human Interferon Regulatory Factor 1 (IRF1) binding to an Interferon-Stimulated Response Element (ISRE) (AID 2282948; active = hit-call score of the fitted dose curve at least 0.9, where 1 is the maximum; inactive = score below 0.9). The note with it: HepG2 ISRE cis-reporter (Attagene), mRNA transcription readout; actives raise or lower the signal. Put shortly:
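Transfected HepG2 (multiple reporter transcription units, cis elements) dosed 24 h. RNA → oligo(dT) RT → PCR → 6-FAM primer extension → HpaI → CE. DMSO = negative control/baseline.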

Experiment [12] can be described thus: ATG_M_32_CIS: Attagene CIS-FACTORIAL HepG2 Assay for M32 Transcription Factor (Internal Marker) (AID 2282949; active = hit-call score of the fitted dose curve at least 0.9, where 1 is the maximum; inactive = score below 0.9;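 also: background control marker of the multiplexed CIS panel rather than a real target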). Particulars: HepG2 Attagene cis-factorial M32 reporter, mRNA; actives raise or lower the signal. The essentials:
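Internal background marker read-out: RT-PCR/capillary electrophoresis fluorescence of reporter transcripts from transiently transfected HepG2 cells after 24 h chemical exposure. Activity fitted bidirectionally relative to DMSO negative control.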

Experiment [13] concerns the target Hepatocyte nuclear factor 6 (Homo sapiens) (UniProt Q9UBC0). In words: ATG_HNF6_CIS: Attagene CIS-FACTORIAL HepG2 Assay for human Hepatocyte Nuclear Factor 6 (HNF6) (AID 2282952; active = hit-call score of the fitted dose curve at least 0.9, where 1 is the maximum; inactive = score below 0.9). Particulars: HepG2 Attagene cis-factorial HNF6 reporter transcription; actives raise or lower the signal. Put shortly: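 HepG2, transient MRTU transfection (cis promoters); 24 h chemical exposure; total RNA → oligo(dT) RT → PCR → 6-FAM labelling → HpaI cut → CE; bidirectional fit vs DMSO.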

The target of experiment [14] is Heat shock factor protein 1 (Homo sapiens) (UniProt Q00613). In words: ATG_HSE_CIS: Attagene CIS-FACTORIAL HepG2 Assay for human Heat Shock Transcription Factor 1 (HSE) (AID 2282953; active = hit-call score of the fitted dose curve at least 0.9, where 1 is the maximum; inactive = score below 0.9). Particulars: HepG2 HSE cis-reporter, Attagene RNA transcription; actives raise or lower the signal. The essentials:
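Cells were transfected with cis-element-driven reporter constructs, dosed for 24 h, then total RNA was reverse-transcribed and reporter cDNA amplified, FAM-labelled and digested with HpaI. Fragments were resolved by capillary electrophoresis; gain or loss was fitted against DMSO.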

Experiment [15] in a line: ATG_MRE_CIS: Attagene CIS-FACTORIAL HepG2 Assay for human Metal Responsive Element (MRE) (AID 2282954; active = hit-call score of the fitted dose curve at least 0.9, where 1 is the maximum; inactive = score below 0.9). The note with it: HepG2 MRE cis-reporter transcription, Attagene multiplex; actives raise or lower the signal. The essentials:
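HepG2 cells transiently transfected with multiple cis-element reporter units measure endogenous MTF1-driven transcription. After 24 h compound exposure, reporter mRNA is quantified by RT-PCR with 6-FAM labelling, HpaI digestion and capillary electrophoresis; bidirectional fits versus DMSO.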

For experiment [16], the target named is Paired box protein Pax-6 (Homo sapiens) (UniProt P26367). In words: ATG_Pax6_CIS: Attagene CIS-FACTORIAL HepG2 Assay for human Paired Box 6 (PAX6) (AID 2282956; active = hit-call score of the fitted dose curve at least 0.9, where 1 is the maximum; inactive = score below 0.9). The note with it: HepG2 CIS-FACTORIAL PAX6 reporter transcription, RNA readout; actives raise or lower the signal. Put shortly: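 Transient MRTU transfection of HepG2 → compound exposure 24 h → TriZol RNA, oligo(dT) RT → PCR, 6-FAM primer extension, HpaI cut → capillary electrophoresis; activity fitted both directions against DMSO.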

Experiment [17] can be described thus: ATG_PXRE_CIS: Attagene CIS-FACTORIAL HepG2 Assay for human Pregnane X Receptor Element (PXRE) (AID 2282957; active = hit-call score of the fitted dose curve at least 0.9, where 1 is the maximum; inactive = score below 0.9). Particulars: HepG2 Attagene CIS-FACTORIAL PXRE reporter, mRNA; actives raise or lower the signal. The essentials:
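Transfect HepG2 with MRTUs (cis promoter elements); dose chemical, incubate 24 h; isolate RNA, RT with oligo(dT), PCR, 6-FAM label, HpaI cut, CE. Gain/loss fit vs DMSO.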

Experiment [18] is described as follows: ATG_Sox_CIS: Attagene CIS-FACTORIAL HepG2 Assay for human SRY-box transcription factor (SOX) (AID 2282960; active = hit-call score of the fitted dose curve at least 0.9, where 1 is the maximum; inactive = score below 0.9). The note with it: HepG2 Attagene cis-factorial SOX reporter, mRNA; actives raise or lower the signal. The essentials: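 Fluorescence-labelled cDNA fragments from reporter transcripts, sized by CE, give the signal. Cells: HepG2, transiently transfected with cis-regulated reporter units. Exposure 24 h; DMSO negative control; bidirectional curve fitting.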

Experiment [19] is described as follows: ATG_SREBP_CIS: Attagene CIS-FACTORIAL HepG2 Assay for human Sterol Regulatory Element Binding (SREBP) (AID 2282962; active = hit-call score of the fitted dose curve at least 0.9, where 1 is the maximum; inactive = score below 0.9). Particulars: HepG2 Attagene cis-factorial SREBP reporter, mRNA; actives raise or lower the signal. Put shortly:
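Transfected HepG2 (cis-regulated reporter library, endogenous TFs) → compound 24 h → total RNA → oligo(dT) RT → reporter-specific PCR → FAM primer extension, HpaI cut → CE fluorescence. Fit bidirectional vs DMSO.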

Experiment [20] addresses Androgen receptor (Homo sapiens) (UniProt P10275). Put plainly: ATG_AR_TRANS: Attagene TRANS-FACTORIAL HepG2 Assay for human Androgen Receptor (AR) (AID 2282973). The note with it: HepG2 Attagene TRANS-FACTORIAL AR reporter transcription. Put shortly:
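Steps: transfect HepG2 with multiple GAL4-UAS reporter transcription units (TRANS format, exogenous NR-Gal4 protein); dose 24 h; isolate RNA, reverse-transcribe, PCR-amplify, FAM-label, HpaI-digest; resolve by capillary electrophoresis. Positive direction vs DMSO.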

Inconclusive results are not listed. Active and inactive are the calls of the source. The calls were made as follows, unless noted: active = hit-call score of the fitted dose curve at least 0.9, where 1 is the maximum; inconclusive = response in the unintended direction; inactive = score below 0.9.

Chain of Androgen receptor (Homo sapiens) (P10275 whole entry, looked up, the tested form may be a part): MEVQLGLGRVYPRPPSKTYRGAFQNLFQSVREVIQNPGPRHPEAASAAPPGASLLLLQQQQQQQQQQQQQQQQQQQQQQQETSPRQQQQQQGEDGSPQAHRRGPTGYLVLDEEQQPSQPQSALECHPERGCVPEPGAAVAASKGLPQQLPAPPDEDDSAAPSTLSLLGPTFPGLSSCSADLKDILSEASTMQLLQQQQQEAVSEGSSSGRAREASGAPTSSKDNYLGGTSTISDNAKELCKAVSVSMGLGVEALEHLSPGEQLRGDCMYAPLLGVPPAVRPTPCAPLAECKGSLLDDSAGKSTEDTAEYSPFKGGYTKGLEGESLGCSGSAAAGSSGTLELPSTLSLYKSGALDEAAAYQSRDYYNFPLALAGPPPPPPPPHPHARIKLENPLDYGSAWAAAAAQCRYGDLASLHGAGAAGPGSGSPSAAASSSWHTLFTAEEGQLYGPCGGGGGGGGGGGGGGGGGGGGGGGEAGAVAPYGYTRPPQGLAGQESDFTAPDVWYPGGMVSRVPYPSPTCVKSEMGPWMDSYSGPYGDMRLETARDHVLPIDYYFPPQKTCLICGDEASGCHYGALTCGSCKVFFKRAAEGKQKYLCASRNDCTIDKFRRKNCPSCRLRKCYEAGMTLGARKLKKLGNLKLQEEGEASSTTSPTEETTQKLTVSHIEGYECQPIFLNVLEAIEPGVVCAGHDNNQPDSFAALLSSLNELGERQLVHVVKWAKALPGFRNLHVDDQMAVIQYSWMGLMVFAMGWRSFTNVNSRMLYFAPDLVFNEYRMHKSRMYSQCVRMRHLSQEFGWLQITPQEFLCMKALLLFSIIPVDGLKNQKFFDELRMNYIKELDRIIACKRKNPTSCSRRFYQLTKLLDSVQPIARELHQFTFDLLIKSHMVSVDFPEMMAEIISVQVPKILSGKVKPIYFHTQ
Chain of Hepatocyte nuclear factor 6 (Homo sapiens) (Q9UBC0 whole entry, looked up): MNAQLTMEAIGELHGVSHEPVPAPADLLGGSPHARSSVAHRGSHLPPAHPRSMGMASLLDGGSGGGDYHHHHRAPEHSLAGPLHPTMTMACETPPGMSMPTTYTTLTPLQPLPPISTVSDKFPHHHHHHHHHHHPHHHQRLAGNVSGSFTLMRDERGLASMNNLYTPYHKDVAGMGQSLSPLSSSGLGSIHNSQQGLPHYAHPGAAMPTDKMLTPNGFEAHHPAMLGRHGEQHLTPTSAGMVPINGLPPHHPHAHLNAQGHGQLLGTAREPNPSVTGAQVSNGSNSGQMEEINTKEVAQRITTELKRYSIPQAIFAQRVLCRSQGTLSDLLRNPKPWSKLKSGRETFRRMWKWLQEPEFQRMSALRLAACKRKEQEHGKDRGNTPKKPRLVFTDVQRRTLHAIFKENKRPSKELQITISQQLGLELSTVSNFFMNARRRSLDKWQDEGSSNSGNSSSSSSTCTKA
Chain of Hepatocyte nuclear factor 3-beta (Homo sapiens) (Q9Y261 whole entry, looked up): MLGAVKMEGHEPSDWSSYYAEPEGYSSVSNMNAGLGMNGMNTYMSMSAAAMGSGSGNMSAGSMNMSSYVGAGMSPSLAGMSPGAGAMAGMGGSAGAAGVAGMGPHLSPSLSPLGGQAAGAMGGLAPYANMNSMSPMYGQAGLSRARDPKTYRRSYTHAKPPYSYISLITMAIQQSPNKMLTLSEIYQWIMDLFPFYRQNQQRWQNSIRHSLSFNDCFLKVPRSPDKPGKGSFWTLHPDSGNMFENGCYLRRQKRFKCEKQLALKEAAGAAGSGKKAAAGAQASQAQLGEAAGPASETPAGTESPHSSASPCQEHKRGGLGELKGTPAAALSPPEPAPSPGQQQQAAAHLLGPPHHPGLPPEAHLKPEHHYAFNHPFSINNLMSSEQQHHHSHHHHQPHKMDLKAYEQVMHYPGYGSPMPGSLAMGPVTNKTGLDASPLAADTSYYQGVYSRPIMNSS
Chain of Transcription factor E2F1 (Homo sapiens) (Q01094 whole entry, looked up): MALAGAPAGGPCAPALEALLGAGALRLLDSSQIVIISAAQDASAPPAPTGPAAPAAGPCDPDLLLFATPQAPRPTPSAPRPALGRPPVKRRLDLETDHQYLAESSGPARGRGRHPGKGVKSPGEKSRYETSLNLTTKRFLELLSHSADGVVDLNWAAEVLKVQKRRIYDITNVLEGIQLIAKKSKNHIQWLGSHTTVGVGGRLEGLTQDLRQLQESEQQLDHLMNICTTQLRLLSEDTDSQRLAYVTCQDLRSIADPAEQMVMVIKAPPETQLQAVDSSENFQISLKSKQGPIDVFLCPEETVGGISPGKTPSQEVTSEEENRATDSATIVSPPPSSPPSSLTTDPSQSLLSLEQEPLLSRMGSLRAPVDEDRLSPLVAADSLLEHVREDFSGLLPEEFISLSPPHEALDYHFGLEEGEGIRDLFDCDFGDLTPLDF
Chain of Paired box protein Pax-6 (Homo sapiens) (P26367 whole entry, looked up): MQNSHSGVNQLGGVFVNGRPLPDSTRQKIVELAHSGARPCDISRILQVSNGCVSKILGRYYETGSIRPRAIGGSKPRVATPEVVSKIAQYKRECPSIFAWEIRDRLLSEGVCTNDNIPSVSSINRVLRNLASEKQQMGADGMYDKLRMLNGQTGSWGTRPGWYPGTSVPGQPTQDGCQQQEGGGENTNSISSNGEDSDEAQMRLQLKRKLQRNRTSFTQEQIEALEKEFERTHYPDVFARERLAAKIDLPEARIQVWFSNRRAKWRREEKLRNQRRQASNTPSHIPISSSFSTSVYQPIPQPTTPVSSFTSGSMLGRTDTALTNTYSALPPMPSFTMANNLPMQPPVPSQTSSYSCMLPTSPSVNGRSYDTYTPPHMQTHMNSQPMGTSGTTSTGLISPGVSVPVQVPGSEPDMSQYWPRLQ
Chain of Heat shock factor protein 1 (Homo sapiens) (Q00613 whole entry, looked up, the tested form may be a part): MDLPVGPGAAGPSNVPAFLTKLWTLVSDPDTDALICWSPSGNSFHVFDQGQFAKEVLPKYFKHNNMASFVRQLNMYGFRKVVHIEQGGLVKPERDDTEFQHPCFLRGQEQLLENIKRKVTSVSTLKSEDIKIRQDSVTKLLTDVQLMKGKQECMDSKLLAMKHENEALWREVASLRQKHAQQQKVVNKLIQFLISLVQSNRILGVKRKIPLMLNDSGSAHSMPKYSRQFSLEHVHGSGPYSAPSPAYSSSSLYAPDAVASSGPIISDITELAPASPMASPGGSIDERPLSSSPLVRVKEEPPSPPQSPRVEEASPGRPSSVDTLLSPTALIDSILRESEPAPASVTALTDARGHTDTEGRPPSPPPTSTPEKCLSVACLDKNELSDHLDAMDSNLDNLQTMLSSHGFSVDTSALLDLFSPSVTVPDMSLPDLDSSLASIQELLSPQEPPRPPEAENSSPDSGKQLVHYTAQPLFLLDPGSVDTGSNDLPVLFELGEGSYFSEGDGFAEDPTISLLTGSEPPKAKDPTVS

On to `CC(C)c1ccc(O)cc1`, for which the half-maximal activity concentration (AC50) (in general, the concentration at which the activity in the assay is half-maximal) in experiment [1] is 40.2 µM (active); in [2], 140 µM (active); in experiment [17], 33.6 µM (active). The compound was classed as inactive in experiment [3], in experiment [4], in experiment [5], in experiment [6], in [7] and in experiment [8]. For the same compound, the call in experiment [9], in experiment [10], in experiment [11], in experiment [12], in [13] and in experiment [14] was inactive. Besides, the result in experiment [15], in experiment [16], in experiment [18] and in experiment [19] was inactive.
`COC(OC(C)=O)c1ccccc1` (stereo not given): the compound was classed as inactive in experiment [20].
On the same count and under the same terms, under `CC1COC(=O)O1` (stereo not given) stands “inactive”; under `c1ccc2cc(Nc3ccc(Nc4ccc5ccccc5c4)cc3)ccc2c1`, “inactive”; under `CCc1c(C)cc(N)c(CC)c1N`, “inactive”.
Same read-out and setting: as for `C[Si](O[Si](C)(C)C)O[Si](C)(C)C`, the entry is “inactive”; as for `CC(C)CCOCc1ccccc1`, “inactive”.
Same read-out and setting: as for `c1ccc(-c2ccccn2)nc1`, the entry is “inactive”; as for `CC(CO)c1ccccc1` (stereo not given), “inactive”.
Regarding `O=C[C@H](O)[C@H](O)[C@H](O)CO`, the outcome in experiment [20] was inactive.
Same read-out and setting: as for `CC(=O)CC(=O)Nc1ccc(C)cc1C`, the entry is “inactive”; as for `CCCCCCCCCC[N+](C)(C)[O-]`, “inactive”.
On the same count and under the same terms, as for `CC(CC=O)CCCC(C)(C)O` (stereo not given), the entry is “inactive”; as for `CC(C)CCCCCCc1ccc(OCCOCCO)cc1`, “inactive”; as for `Brc1cc(Br)c(Oc2c(Br)cc(Br)c(Br)c2Br)cc1Br`, “inactive”.
As for `CN(C)Cc1ccccc1O`, the compound was classed as inactive in experiment [20].
As to `COC(=O)c1cccnc1`, in experiment [20], the outcome was inactive.
Same read-out and setting: as for `Oc1cc2ccccc2cc1O`, the entry is “inactive”; as for `Nc1nc2ccc([N+](=O)[O-])cc2s1`, “inactive”; as for `N#CCCOCCC#N`, “inactive”.
The same measure, in the same setting: as for `Cc1cc(O)c(C(C)(C)C)cc1C(C)(C)C`, the entry is “inactive”; as for `c1ccc2[nH]ccc2c1`, “inactive”.
Consider `O=C(C=Cc1ccccc1)OCC=Cc1ccccc1`, for which, in experiment [20], the compound was classed as inactive.
Regarding `OCc1cccc(Oc2ccccc2)c1`, the compound was classed as inactive in experiment [20].
The same measure, in the same setting: under `CC(C=O)Cc1ccc(C(C)(C)C)cc1` (stereo not given) stands “inactive”; under `CC=C(C)C(C)=O`, “inactive”; under `O=C(Cl)C(F)(F)C(F)(F)C(F)(F)C(F)(F)C(F)(F)C(F)(F)C(F)(F)F`, “inactive”.
On to `COC(F)(F)C(F)(C(F)(F)F)C(F)(F)F`, for which the call in experiment [20] was inactive.
Consider `CC(Oc1cc(Cl)ccc1Cl)C(=O)O` (stereo not given), for which the result in [20] was inactive.
Regarding `CC1=C(C)S(=O)(=O)CCS1(=O)=O`, in experiment [20], the compound was called inactive.
Same read-out and setting: as for `COc1cc2c(c(OC)c1OC)-c1ccc(OC)c(=O)cc1[C@@H](NC(C)=O)CC2`, the entry is “inactive”; as for `CCN(CC)c1ccc(C=O)cc1`, “inactive”.
